# Experimental data reported in PubChem BioAssay AID1461 (National Center for Advancing Translational Sciences (NCATS), 2008).
# Hit rate of the full screen: of about 220,000 compounds, about 2,300 (1%) were called active. Roughly 6% stayed inconclusive and do not appear here. Calls follow the shape of the dose curve; as a rule, active = well fitted inhibition curve with a large enough effect; inconclusive = small, poorly fitted or top-dose-only effect, or effect the other way; inactive = no such curve, though single readings can be large or run the other way. What follows is part of a selection rich in actives, with near analogues and random picks from the rest.
# Target: Neuropeptide S receptor (Homo sapiens) (UniProt Q6W5P4)
# Test: qHTS Assay for Antagonists of the Neuropeptide S Receptor: cAMP Signal Transduction; also: nearly all actives have a fitted effect of over 50% in size
# Conditions: CHO-NPSR cells, cAMP TR-FRET, antagonist mode; series mostly up to 38.3 µM; activity change, negative = inhibition: at the top concentration
# Excerpt: NIH Chemical Genomics Center [NCGC] NIH Molecular Libraries Probe Production centers Network [MLPCN] MLPCN Grant: X01-DA026210-01 Assay Submitter (PI): Heilig, Markus Alexander NCGC Assay Overview: Neuropeptide S receptor (NPSR), previously known as GPR154, is a recently de-orphanized G protein coupled receptor. Its endogenous ligand is the 20 amino acids peptide Neuropeptide S (NPS). […] NPS and its receptor are found in various tissues. Specifically they are highly expressed in brain areas that have been implicated in modulation of arousal, stress and anxiety. Central administration of NPS in mice produces an unusual profile of activity by inducing wakefulness and arousal, while at the same time suppressing anxiety. Therefore, NPSR may represent a novel drug target for the treatment of sleep and anxiety disorders. To identify NPSR antagonists, we developed a cell-based cAMP assay. NPS can stimulate the production of cAMP in Chinese hamster ovary cells stably expressing NPS receptor. This change in intracellular cAMP level can be detected by a homogeneous LANCE cAMP assay based on the TR-FRET (time resolved fluorescence resonance energy transfer) between a europium-labeled cAMP tracer complex and a cAMP-specific antibody labeled with Alexa Fluor 647. The europium-labeled cAMP tracer complex is formed by the tight interaction between Biotin-cAMP (b-cAMP) and streptavidin labeled with Europium-W8044 chelate (Eu-SA). Light pulse at 320 nm excites the europium of the cAMP tracer and the energy emitted is transferred to the Alexa molecule bound to the cAMP antibody, generating a TR-FRET signal at 665 nm. Residual energy from the europium will produce a light at 620 nm. The native unlabeled cAMP from cell lysates competes with the europium-cAMP tracer for antibody binding and reversely reduces the emission signal of Alexa by interrupting FRET between the two labeled molecules. Both emission signals from the FRET donor (620 nm) and the acceptor (665 nm) can be detected by a plate reader in the TRF mode. Expression of result in fluorescence ratio (665 nm/620 nm) helps to normalize differences due to cell density and reagent dispensing. This assay was successfully optimized to a 1536-well plate format.
# NCGC Assay Protocol Summary: A Chinese hamster ovary (CHO) cell line stably expressing the NPS receptor (CHO-NPSR) was obtained from Dr. Heilig lab at NIAAA and maintained in F-12 Kaighn's media (Invitrogen, Carlsbad, CA, 21127) supplemented with 10 % FBS, 100 units/ml penicillin, 100 ug/ml streptomycin and 250 ug/ml geneticin at 37C, 5% CO2 in a humidified atmosphere. Before the assay, aliquots of cells were frozen and stored at -135C. The assay was performed in 1536-well format. Data are reported for both the ratio of the two emission wavelengths, and also for the component 'donor' channel, Em2=620. Data were normalized to the controls for basal activity (DMSO only) and 100% inhibition (No NPS control). IC50 values were determined from concentration-response data modeled with the standard Hill equation. NPS 1536-well assay protocol: (1) Fresh or frozen CHO-NPSR cells were suspended in F-12 Kaighn's media supplemented with 10 % FBS, 100 units/ml penicillin and 100 ug/ml streptomycin. Cells were plated at 4 ul/well (1200 cells) to white, tissue culture treated 1536-well plates, and then cultured at 37C, 5 % CO2 for 16 to 30 hours. (2) Add 23 nl/well of compound in DMSO solution. The final titration for each compound was between 0.6 nM and 46 uM. (3) Add 1 ul of stimulation reagent (1X HBSS buffer, 5 mM HEPES, 0.1% BSA, 500 uM RO-201724 (Sigma-Aldrich, B8279), 1.5% Alexa 647-labeled anti-cAMP antibody (from Perkin Elmer), 100 nM NPS) (4) Incubation at 37C, 5 % CO2 for 60 min. (5) Add 1 ul/well detection reagent. Detection reagent was prepared by adding biotin labeled cAMP (4%), streptavidin labeled with Europium-W8044 chelate (1.33%) and TritonX-100 (1%) to detection buffer. […]
# % is scaled to controls: 0 for no effect and ±100 for the full control effect; potency is read from the fitted curve at half-maximal effect.
# Sequence of Neuropeptide S receptor (Homo sapiens) (Q6W5P4 whole entry, looked up): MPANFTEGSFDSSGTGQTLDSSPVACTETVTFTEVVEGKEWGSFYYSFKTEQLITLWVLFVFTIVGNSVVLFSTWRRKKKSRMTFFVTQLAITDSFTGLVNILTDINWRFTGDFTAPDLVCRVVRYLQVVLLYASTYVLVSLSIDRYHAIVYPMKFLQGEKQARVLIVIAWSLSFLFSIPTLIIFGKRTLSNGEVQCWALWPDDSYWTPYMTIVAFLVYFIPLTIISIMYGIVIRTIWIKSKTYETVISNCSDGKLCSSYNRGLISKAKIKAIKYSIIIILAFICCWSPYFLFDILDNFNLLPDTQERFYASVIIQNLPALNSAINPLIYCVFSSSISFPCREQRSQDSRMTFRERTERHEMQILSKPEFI
SMILES,Potency,"activity change, negative = inhibition"
CC1C2Cn3c(nc4ccccc43)C1N(C)O2 (stereo not given),,20.9% (inactive)
C/C=C/CC1(CC)C(=O)NC(=S)NC1=O,,-14.4% (inactive)
CCCCCCCCCCCCn1ccc(=N)cc1,6.31 µM (active),
COc1cccc(N2C(=O)NC(=O)/C(=C\c3ccc([N+](=O)[O-])s3)C2=O)c1,,-36.3% (inactive)
Cc1cccc(N2C(=O)NC(=O)/C(=C\c3cnn(-c4ccccc4)c3)C2=O)c1,10 µM (active),
O=c1[nH]c(CN2CC=C(c3ccccc3)CC2)nc2scc(-c3cccs3)c12,,25.8% (inactive)
Fc1ccc(C2N3CCCN23)cc1 (stereo not given),,28.7% (inactive)
O=C1NC(=O)N(c2ccc(F)cc2)C(=O)/C1=C/c1ccc2c(c1)CCCN2Cc1ccccc1,,-19.5% (inactive)
CCC(C)n1c(O)c(/C=N/Nc2nc3c(c(=O)n(C)c(=O)n3C)n2C)c(=O)[nH]c1=S (stereo not given),,5.88% (inactive)
CCOc1cccc(=NC2CCCCC2)c2c(C)[nH]c(C)c12,6.31 µM (active),
CC(=O)Cc1ccc(OC(C)C)cc1,,-24% (inactive)
O=C1CC(=O)N(Cc2ccccc2)C(=O)N1CCCCCCN1C(=O)CC(=O)N(Cc2ccccc2)C1=O,,4.26% (inactive)
CNC(=O)Nc1ccc(C(O)(C(=O)OC)C(F)(F)F)cc1 (stereo not given),,26.3% (inactive)
CCN1CC2C3CCC(C)(O3)C2C1 (stereo not given),,-11.5% (inactive)
COc1ccc(-n2c(O)c(C(C)=Nc3ccc4c(c3)CCC4)c(=O)[nH]c2=O)cc1,,27.1% (inactive)
CN(C)CC1CCCCC1=O (stereo not given),,-18.5% (inactive)
CC(=O)Oc1ccccc1C(=O)Nc1ncc([N+](=O)[O-])s1,3.16 µM (active),
O=c1[nH]c(=O)n(-c2ccc(F)cc2)c(O)c1C=NCCN1CCCCC1,,-19.9% (inactive)
COc1cccc(CN2CCCC(C(=O)c3ccccc3SC)C2)c1O (stereo not given),,-42.8% (inactive)
CC1=C2C(=O)C3C(CC=C4CC(OC5OC(O)C(O)C(O)C5CO)CCC43C)C2CCC12OC1CC(C)CNC1C2C (stereo not given),,8.99% (inactive)
